# Pin1 inhibitor – inhibitors of human Pin1 | 390,000 compounds, 0.009% hits | Q13526 | Pin1 FP peptide displacement, HiFluor488, 10 min | Potency, µM (top dose mostly 115 µM), hits mostly inhibitors | AID 504891; active = well fitted inhibition curve with a large enough effect in the polarisation, with a control signal flat, not every such curve was filed as active; inconclusive = small, poorly fitted or top-dose-only effect, or effect the other way, or a change in a side signal; inactive = no such curve, though single readings can be large or run the other way; the % refers to the polarisation
# Target sequence (Q13526 whole entry, looked up): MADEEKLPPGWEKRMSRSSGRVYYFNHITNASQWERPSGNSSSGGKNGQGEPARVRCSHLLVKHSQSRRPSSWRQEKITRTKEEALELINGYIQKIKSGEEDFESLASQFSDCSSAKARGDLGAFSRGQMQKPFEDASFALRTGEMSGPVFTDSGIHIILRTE
# BCR signal inh – inhibitors of chronic active B-cell receptor signaling; ABC-DLBCL IkBa-CBG/CBR reporter, luminescence ratio, 4 h; Potency, µM (series often up to 46.1 µM), most hits filed as inhibitors; 340,000 compounds, 0.05% hits; AID 493014; active = well fitted inhibition curve with a large enough effect in the signal ratio, with a control signal flat, not every such curve was filed as active; inconclusive = small, poorly fitted or top-dose-only effect, or effect the other way, or a change in a side signal; the % refers to the signal ratio
#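 Cell line TMD8 (human ABC DLBCL), stably expressing tet-inducible CBG68-IkBa fusion and CBR; IMDM/0.5% FBS; cpd up to 46 uM; dox induction, 4 h, 37C/5% CO2; dual luminescence; green/red ratio; MG132 control.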
# GLS inh – inhibitors of human glutaminase (GLS) | GLS enzymatic activity, qHTS titration | Potency, µM (series often up to 45.5 µM), usual class: inhibitors | 410,000 compounds, 0.21% hits
#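 hKGA in 45 mM KH2PO4 (pH 8.2), 0.02% Tween-20 with compound, then 1mM L-Glutamine (stock as added) plus glutamate oxidase/HRP/Amplex red coupling mix. Fluorescence read initially and after 30 min at RT; signal change reflects glutamate formation.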
# Tb PGK inh – T. brucei PGK inhibition; P07378; PGK/GAPDH coupled, Kinase-Glo luminescence, 60 min; Potency, µM (titrated, usually from 57.5 µM), usual class: inhibitors; 380,000 compounds, 0.043% hits; note: nearly all actives have a fitted effect of over 60% in size
# Target sequence (P07378 whole entry, looked up): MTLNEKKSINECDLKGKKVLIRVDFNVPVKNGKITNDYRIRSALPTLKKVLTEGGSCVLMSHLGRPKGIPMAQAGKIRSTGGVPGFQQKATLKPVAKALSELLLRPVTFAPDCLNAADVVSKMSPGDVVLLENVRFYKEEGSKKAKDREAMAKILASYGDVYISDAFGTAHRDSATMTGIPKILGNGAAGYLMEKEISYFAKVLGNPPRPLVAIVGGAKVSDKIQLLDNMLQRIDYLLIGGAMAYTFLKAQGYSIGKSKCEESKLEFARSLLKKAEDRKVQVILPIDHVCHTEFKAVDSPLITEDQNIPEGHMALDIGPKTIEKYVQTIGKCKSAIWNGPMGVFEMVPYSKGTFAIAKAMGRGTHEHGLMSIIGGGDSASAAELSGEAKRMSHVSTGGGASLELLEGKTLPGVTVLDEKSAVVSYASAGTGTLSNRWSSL
#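 Luminescent ATP detection (Kinase-Glo Plus) follows a 60-minute room-temperature incubation, with wells lacking PGK as controls. Buffer: 100 mM TEA (pH 7.6), 5 mM MgCl2, 0.01% Tween-20. Coupling enzyme GAPDH (100 nM final) supplies unstable 1,3-BPG in-well.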
# B2AR arrestin – recruits beta-arrestin to the human beta2-adrenergic receptor; P07550; beta-arrestin recruitment to beta2AR, cell-based reporter; Potency, µM (top dose mostly 46.1 µM), most hits filed as activators; 330,000 compounds, 0.02% hits; AID 492947; note: nearly all actives have a fitted effect of over 65% in size
# Tb PFK block – blocks T. brucei phosphofructokinase. O15648. T. brucei PFK, ADP-Glo luminescence. Potency, µM (highest dose often 57.5 µM), hits mostly inhibitors. 330,000 compounds, 0.17% hits; note: nearly all actives have a fitted effect of over 60% in size
#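 In TEA buffer at pH 8.0 with 5 mM MgCl2, enzyme (1.25 nM) converted F6P (0.5 mM) and ATP (0.1 mM) for 45 min at room temperature. ADP product was read by luciferase luminescence.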
# A number is an active result; – = inactive; ? = inconclusive; · = not tested or not shown; ! = not active in a repeat. This is a sample that favours compounds with a hit; in the whole collection about 0.42% have one here. Unless noted, calls come from the whole dose curve; as a rule, active = well fitted curve in the direction sought with a large enough effect; inconclusive = small, poorly fitted or top-dose-only effect, or another doubt; inactive = no such curve, though single readings can be large; an effect the other way counts as inactive or inconclusive.
SMILES,Pin1 inhibitor,BCR signal inh,GLS inh,Tb PGK inh,B2AR arrestin,Tb PFK block
O=C(O)C1=NN(c2cc(Cl)c(S(=O)(=O)O)cc2Cl)C(=O)C1,·,·,1.1µM,?,·,·
COc1ccc(N/C(C)=C/C(=S)Nc2ccccc2)cc1,–,–,13µM,–,–,–
COCCNC(=S)N/N=C(\C)c1ccc(Cl)s1,–,?,–,–,10µM,–
O=C(Nc1ccccc1)Nc1ccc2ocnc2c1,–,?,20µM,–,–,–
CCOc1cc(/C=C2\C(=O)ON=C2c2ccccc2)cc(Br)c1O,–,–,8.9µM,–,–,–
COc1ccc(C2Nc3ccc(Cl)cc3C(=O)N2Cc2ccccc2)cc1COc1ccc(NC(C)=O)cc1 (stereo not given),–,·,·,·,·,·
CC1(C)S[C@@H]2[C@H](NC(=O)[C@H](N)c3ccccc3)C(=O)N2[C@@H]1C(=O)OCOC(=O)[C@@H]1N2C(=O)C[C@@H]2S(O)(O)C1(C)C,·,·,–,·,·,·
ClN=C1C=CC=CC1=NCl,·,·,10µM,·,·,·
CC(=O)Nc1nc2ccc(-c3nc4ccccc4o3)cc2s1,–,15µM,–,–,–,–
CC(=O)c1sc(C(=O)O)c(-c2ccco2)c1-c1ccco1,·,–,20µM,–,–,–
CCc1ccc(/C(C)=N/NC(=O)CNC(=O)/C=C/c2ccco2)cc1,·,·,–,14µM,·,·
CC(=O)c1cccc(NC(=O)Cn2c(=O)c(CNc3ccc(C)cc3)cc3cc4c(cc32)OCCO4)c1,–,·,10µM,–,·,·
COC(=O)c1ccccc1NC(=O)c1noc2c1CCC2,?,–,?,?,–,?
COc1ccc(C2Nc3ccccc3C(=O)N2Cc2ccccn2)cc1COc1ccc(NC(C)=O)cc1 (stereo not given),–,·,·,·,·,·
CS(=O)(=O)c1ccc(N)c(SSc2cc(S(C)(=O)=O)ccc2N)c1,–,–,10µM,–,–,?
NNC(=O)c1cc2sccc2s1,–,18µM,–,–,–,–
Cc1ccccc1NC(=O)c1cccc(S(=O)(=O)Nc2cccc(C(=O)O)c2)c1,–,–,–,–,–,–
COc1ccc(OCc2cc(C3Nc4ccccc4C(=O)N3Cc3ccccc3)ccc2OC)cc1 (stereo not given),–,·,·,·,·,·
CCOC(=O)c1ccc(NC(=S)NNC(C)(C)C)cc1,–,?,–,–,22µM,–
O=[S+]([O-])(c1ccc2c(c1)OCCO2)N1CCN([S+](=O)([O-])c2c(O)cc(F)cc2F)CC1,–,·,·,·,·,·
O=C(Nc1ccccc1)c1ccc2nc(-c3ccco3)c(-c3ccco3)nc2c1,?,–,–,–,–,–
COc1ccc(-c2cc(=O)oc3cc(OC(C)C(=O)O)ccc23)cc1 (stereo not given),–,–,–,–,–,–
Cc1ccc(C)c(NC(=S)c2ccccn2)c1,–,?,–,–,11.2µM,–
O=C(O)c1cccc(N2C(=O)/C(=C/c3ccc(SCc4ccc(Cl)cc4)o3)SC2=S)c1,?,–,?,35µM,–,–
O=C(O)c1cc(Cl)c2c(c1)[C@@H]1C=CC[C@@H]1[C@H](c1ccc(S(=O)(=O)N3CCOCC3)cc1)N2,·,–,13µM,–,–,–
SMILES,Pin1 inhibitor,BCR signal inh,GLS inh,Tb PGK inh,B2AR arrestin,Tb PFK block
CC(=O)OC1CCC2(C)C(=CCC3C2CCC2(C)C(C(C)=O)CCC32)C1 (stereo not given),·,·,–,·,·,·
N#Cc1c[nH]n2c(NC3CCCC3)c(-c3ccc(Cl)cc3)nc12,–,·,?,–,·,·
COc1cccc(C2c3c(ncn(-c4ccccc4C#N)c3=N)Oc3ccc4ccccc4c32)c1 (stereo not given),–,·,·,·,·,·
O=C(c1ccccc1)N1CCN(c2nc(-c3cccs3)nc3ccccc23)CC1,–,·,·,·,·,·
COc1cc(F)c(S(=O)(=O)N2CCN(S(=O)(=O)c3ccc(N)cc3)CC2)c(F)c1,–,·,·,·,·,·
N[C@@H](Cc1cc(I)c(Oc2ccc(O)c(I)c2)c(I)c1)C(=O)O,?,?,16µM!,?,–,?
CC(=O)NC(CCC(N)=O)C(=O)O (stereo not given),·,·,–,·,·,·
O=c1c2[nH]c3ccsc3c2cnn1Cc1ccccc1F,–,·,·,·,·,·
Oc1cccc(/C=N/N=C/c2cccc(O)c2O)c1O,–,?,3.5µM,–,–,–
Cc1c(NC(=O)/C(C#N)=C/c2c(Oc3ccccc3)nc3ccccn3c2=O)c(=O)n(-c2ccccc2)n1C,–,18µM,–,–,–,–
Cc1ccc2[nH]c(-c3ccccc3)cc(=O)c2c1,–,5.6µM,–,–,–,–
O=c1c(O[C@@H]2O[C@H](CO)[C@H](O)[C@H](O)[C@H]2O)c(-c2ccc(O)c(O)c2)oc2cc(O)cc(O)c12,·,–,·,·,–,6.75µM
O=C(c1cccs1)N1CCN(c2nnc(-c3ccccc3)c3ccccc23)CC1,–,–,–,–,–,–
COc1ccc2ccccc2c1/C=N/Nc1ccc(Cl)c(C(=O)O)c1,?,?,?,–,–,–
O=C(O)CC(C(=O)O)N1C(=O)/C(=C/c2ccc(-c3nc4ccccc4s3)o2)SC1=S (stereo not given),?,–,11.2µM,25.1µM,–,?
COc1cc(C2/C(=C(/O)c3ccccc3)C(=O)C(=O)N2c2ccccn2)ccc1O (stereo not given),–,–,8.9µM,–,–,–
O=[S+]([O-])(c1ccc2ncsc2c1)N1CCN([S+](=O)([O-])c2c(F)cccc2F)CC1,–,·,·,·,·,·
C=CCNC(=S)NNC(=O)COc1cccc(Cl)c1,–,18µM,–,–,–,–
CN(Cc1ccco1)c1ncnc2ccc(-c3ccc4c(ccn4C)c3)cc12,–,6.5µM,–,–,–,–
COc1ccc(CN2CSC(=S)N(Cc3ccccc3)C2)cc1,–,?,–,–,?,–
Oc1ccc(Nc2ccc3ccccc3c2)cc1,–,·,14µM,–,·,·
Cc1cc2c(s1)c1cnn(Cc3cc(OC(F)(F)F)ccc3F)c(=O)c1n2C,–,·,·,·,·,·
O=C(O)c1ccccc1OC1=NS(=O)(=O)c2ccccc21,–,·,·,·,·,·
C=CCOc1ccc(CNc2ccc3[nH]c(=O)[nH]c3c2)cc1OCC,–,–,?,–,–,–
CCOC(=O)c1ccc(N=c2ssnc2Cl)cc1,–,–,13µM,–,–,?
O=c1c2ccccc2nc2sc(NCc3ccccc3)nn12,–,·,·,·,·,·
CC(=O)Nc1ccc2[nH]c3ccccc3c2c1,–,–,–,–,–,–
CSC1=C(C#N)C(c2ccc(Cl)cc2)C2=C(CC(C)(C)CC2=O)N1 (stereo not given),–,–,–,–,–,–
